High-throughput results from PubChem BioAssay.
This is a sample that favours compounds with a hit; in the whole collection about 0.81% have one here.
NCOA3 inh: SRC3 coactivator transcriptional activity inhibitors, primary screen, cell-based, luminescence; HEK293 GAL4-SRC3 luciferase reporter; Nuclear receptor coactivator 3 (Homo sapiens), Q9Y6Q9; AID 588352, 2011; inhibition, % at 3.6 µM; 0.17% of 360,000 active;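 active = inhibition above a per-campaign cutoff, the mean of all compounds plus 3 SD, cut at about 60% in these data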;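 note: higher means less SRC3-driven luciferase light from the GAL4 reporter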
NR2F2 inh: NR2F2 transcriptional activity inhibitors, primary screen, cell-based, luciferase reporter, HEK293T, luminescence | HEK293T NGFI-A luciferase reporter | AID 686940, 2013 | inhibition, % at 8.6 µM | COUP transcription factor 2 (Homo sapiens), P24468 | 0.7% of 370,000 active;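 active = inhibition above a per-plate cutoff, mean inhibition of test wells between control levels plus 3 SD, cut at about 38% in these data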;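 note: cells cotransfected with COUP-TFII expression vector driving the NGFI-A reporter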
NR5A2 inv ag: LRH-1 (NR5A2) inverse agonists, primary screen, cell-based, luminescence, HEK293T, StAR-luciferase reporter. LRH-1 transfected, 24 h. inhibition, % at 3.6 µM. 0.13% of 360,000 active;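 active = inhibition above the mean inhibition of all tested compounds plus 3 SD, cut at about 73% in these data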
SRC1 inh: SRC1 coactivator transcriptional activity inhibitors, primary screen, cell-based, luminescence | HEK293 GAL4-SRC1 luciferase reporter | Nuclear receptor coactivator 1 (Homo sapiens), Q15788 | inhibition, % at 3.6 µM | 0.12% of 360,000 active;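 active = inhibition above the campaign mean plus 3 SD, with each screening campaign given its own cutoff, cut at about 60% in these data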
NCOA2 inhibitor: inhibition of GAL4-SRC2 driven luciferase reporter, primary screen, SRC2 inhibitor project, cell-based, luminescence | 0.17% of 370,000 active | HEK293 GAL4-SRC2 luciferase reporter | inhibition, % at 9 µM | Nuclear receptor coactivator 2 (Homo sapiens), Q15596;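 active = inhibition above the mean inhibition of all tested compounds plus 3 SD, set per campaign, cut at about 52% in these data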
VP16 Luc counter: Gal4-VP16 luciferase reporter inhibitors, counter-screen for COUP-TFII antagonist project, cell-based, luminescence, HEK293; inhibition, % at 8.5 µM; AID 687007, 2013; shares compounds with NR2F2 inh; 25% of 2,500 active; in the data active = inhibition above about 13%
COUP-TFII conf: NR2F2 transcriptional activity inhibitors, confirmation, cell-based, luciferase reporter, HEK293, triplicate; AID 687008, 2013; 45% of 2,500 active; shares compounds with NR2F2 inh; inhibition, % at 8.5 µM; HEK293 NGFI-A luciferase reporter, luminescence;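 active = mean inhibition over three repeats above a set limit taken from the earlier primary screen, cut at about 38% in these data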
Large screens that a line does not name were inactive (follow-up assays come after a bar, where shown); ! = a repeat was not active.

COc1cc(C)c(Br)cc1S(=O)(=O)NCc1ccncc1	NR2F2 inh 57 | VP16 Luc counter inactive | COUP-TFII conf inactive
CCCC1CCC2(CC1)CCC2OC(=S)Nc1ccc(Br)cc1 (centres undefined)	none (no result: NCOA3 inh, NR5A2 inv ag, SRC1 inh, NCOA2 inhibitor)
Cc1ccc(-c2onc(C)c2C)cc1S(=O)(=O)N1CCOc2ccccc21	NR2F2 inh 59 | VP16 Luc counter inactive | COUP-TFII conf inactive
COc1ccc(NC(=O)CCOc2cc(C)ccc2C)cc1S(=O)(=O)N1CCCCC1	NR2F2 inh 41 | VP16 Luc counter inactive | COUP-TFII conf inactive
CC1Sc2n(c3ccccc3[n+]2C)N=C1c1ccccc1 (centres undefined)	none
COc1cc(S(=O)(=O)NCc2ccncc2)ccc1Br	NR2F2 inh 56 | VP16 Luc counter inactive | COUP-TFII conf 44
COc1ccc(C(=O)NCC(=O)OCc2ccc(F)cc2Cl)cc1OC	none
Cc1cccc(/C=C(\c2nc3ccccc3[nH]2)S(=O)(=O)c2ccccc2)c1	NCOA2 inhibitor 64
COc1ccc(NS(=O)(=O)c2cccc(C(=O)NC3CCN(Cc4ccccc4)CC3)c2)cc1	none
CCN1/C(=C/c2ccc3cc(C)ccc3[n+]2CC)Sc2cc(C)c(C)cc21	NR2F2 inh 78 | VP16 Luc counter inactive | COUP-TFII conf 64
CCc1c(-c2ccccc2F)ncn1Cc1cccc(-c2ccccc2)c1	NR2F2 inh 44 (no result: NCOA3 inh, SRC1 inh) | VP16 Luc counter inactive | COUP-TFII conf inactive
Cc1cc(Cl)c(S(=O)(=O)N2CCCC2)cc1OCC(=O)NC1CCCCC1	NR2F2 inh 62 | VP16 Luc counter inactive | COUP-TFII conf inactive
Cc1ccc(Oc2ccc(OCC(=O)Nc3ccncc3)cc2)cc1	NR2F2 inh 72 | VP16 Luc counter 19 | COUP-TFII conf 74
COc1cccc(/C=C2\SC(=S)N(CCCC(=O)Nc3ccc(C(=O)O)cc3)C2=O)c1	none
COc1cc(C)c(Br)cc1S(=O)(=O)NCc1ccccc1	none
CN(C)CCCNS(=O)(=O)c1ccc(NC2CCCCCC2)c([N+](=O)[O-])c1	NR2F2 inh 52.6 | VP16 Luc counter inactive | COUP-TFII conf 39.0
CCN(C(=O)C1CCN(c2nc(-c3ccc(OC)cc3)no2)CC1)c1ccc(OC)cc1	NR2F2 inh 52 | VP16 Luc counter inactive | COUP-TFII conf inactive
CC(C)CCCCCCCCCCCCC(=O)NCC(=O)NC1C(C)OC(Nc2ncnc3nc[nH]c23)C(O)C1O (centres undefined)	NCOA3 inh 91.1, NR2F2 inh 77.5, NR5A2 inv ag 88.2, SRC1 inh 86.9 | VP16 Luc counter 14.4 | COUP-TFII conf 81.7
CN(C)CC(=O)N[C@@H]1C[C@@H]2O[C@@H](CO)CC[C@@H]2O[C@@H]1CCc1ccc(C2=CCCCC2)cc1	none (no result: NCOA3 inh, NR5A2 inv ag, SRC1 inh)
O=C(C1=C(c2ccccc2)C(=O)c2ccccc2C1=O)c1ccccc1	NCOA3 inh 82, NCOA2 inhibitor 57
O=S(=O)(NCc1cn2ccsc2n1)c1ccc(Oc2ccccc2)cc1	NR2F2 inh 42 | VP16 Luc counter inactive | COUP-TFII conf inactive
Cc1ccccc1CN1C(=O)c2ccccc2S1(=O)=O	none
CCN(CC)S(=O)(=O)c1ccc(C)c(NC(=S)N2CCN(C/C=C/c3ccccc3)CC2)c1	NR2F2 inh 42.7 | VP16 Luc counter inactive | COUP-TFII conf inactive
COCCCNC(=O)c1oc(=O)c2ccccc2c1-c1ccc(C)cc1	none (no result: NCOA3 inh, NR5A2 inv ag, SRC1 inh)
O=[N+]([O-])c1ccc2nc(CNc3nc(N4CCOCC4)nc4c3ncn4-c3ccsc3)[nH]c2c1	NR2F2 inh 58 (no result: NCOA3 inh, NR5A2 inv ag, SRC1 inh, NCOA2 inhibitor) | VP16 Luc counter 28 | COUP-TFII conf 48
COCCCNC(=O)C[C@H]1C[C@@]2(C(=O)OC)C(=C[C@H](C3CCCC3)O[C@@H]2C)N(Cc2cccc3ccccc23)C1=O	none (no result: NCOA3 inh, NR5A2 inv ag, SRC1 inh)
CC(=O)N1C[C@H]2CON(C)[C@H]2C[C@H]1c1cccc(-c2ccccc2C)c1	NR2F2 inh 78 | VP16 Luc counter inactive | COUP-TFII conf inactive
COC(=O)C1CN(C2CC2)CCS(=O)(=O)N1Cc1cn(Cc2ccc(F)cc2)nn1 (centres undefined)	none (no result: NCOA3 inh, NR5A2 inv ag, SRC1 inh)
COc1ccc(C=Nn2c(-c3ccc(F)cc3)n[nH]c2=S)c(OC)c1OC	none (no result: NCOA3 inh, NR5A2 inv ag, SRC1 inh)
COc1ccc2cc3c(N)nn(C(=O)c4ccccc4[N+](=O)[O-])c3nc2c1	NR2F2 inh 43 | VP16 Luc counter 15 | COUP-TFII conf inactive
CCC[C@H](/C=C/C(=O)OC(C)(C)C)Sc1ccc(N)cc1	none (no result: NCOA3 inh, NR5A2 inv ag, SRC1 inh)
CCOC(=O)C1CCN(C(=O)C(C)(C)NC(=O)Nc2ccc(OC)c(Cl)c2)CC1	none (no result: NCOA3 inh, NR5A2 inv ag, SRC1 inh, NCOA2 inhibitor)
COc1ccc(-n2ncc3c(N(C)C4CCCCC4)ncnc32)cc1	NCOA3 inh 79, NR2F2 inh 89, NR5A2 inv ag 79, SRC1 inh 79, NCOA2 inhibitor 63 | VP16 Luc counter 74 | COUP-TFII conf 94
O=C(Nc1ccccn1)c1ccc(Cl)c(S(=O)(=O)N2CCc3ccccc32)c1	NR2F2 inh 45 | VP16 Luc counter inactive | COUP-TFII conf inactive
O=S(=O)(Nc1cccc2cccnc12)c1ccccc1	none
CCCCCCCCCCn1ccc(=N)cc1	NCOA3 inh 71, NR2F2 inh 82, NR5A2 inv ag 86 | VP16 Luc counter 13 | COUP-TFII conf 79
Cc1ccc(Cl)cc1N1CCN(C(=O)CCS(=O)(=O)c2ccc3c(c2)NC(=O)CO3)CC1	NR2F2 inh 54 | VP16 Luc counter inactive | COUP-TFII conf inactive
COCCNC(=S)N(C)[C@H]1C[C@H]2c3[nH]c4c(-c5ccccc5)cccc4c3CCN2C[C@H]1[C@H](C)O	none (no result: NCOA3 inh, NR5A2 inv ag, SRC1 inh)
CCCCNC(=O)C[C@H]1C[C@@]2(C(=O)OC)C(=C[C@H](COCc3ccccc3)O[C@@H]2C)N(CCc2ccc(OC)c(OC)c2)C1=O	none (no result: NCOA3 inh, NR5A2 inv ag, SRC1 inh)
COc1cc2c(cc1NC(=O)CSc1nnc(-c3ccccn3)n1-c1ccccc1)oc1ccccc12	none (no result: NCOA3 inh, NR5A2 inv ag, SRC1 inh)
O=C(COc1ccc2ccccc2c1)Nc1ccncc1	NR2F2 inh 47 | VP16 Luc counter inactive | COUP-TFII conf inactive
COC(=O)[C@]12C[C@H](CC(=O)N3CCN(C(=O)C4CC4)CC3)C(=O)N(Cc3ccco3)C1=C[C@H](COCc1ccccc1)O[C@@H]2C	none (no result: NCOA3 inh, NR5A2 inv ag, SRC1 inh)
Cc1ccc2nc(-c3ccccc3)cn2c1	NR2F2 inh 53, NCOA2 inhibitor 67 | VP16 Luc counter inactive | COUP-TFII conf inactive
O=[N+]([O-])c1ccc(CN2CCCCCC2)cc1	none
